According to the supplement of paper PMC7057948, “A genome-wide approach for identification and characterisation of metabolite-inducible systems” (Nature Communications, 2020):

Key:
Settings in all cases: inducer concentration 5 mM; 6 h; Cupriavidus necator H16; minimal medium + 0.4% gluconate
[1] = tested on: AcoR/P_H16_RS19445 acetoin biosensor (pEH052); assay: relative induction of RFP reporter vs primary effector; higher = stronger activation
Protocol: (§1)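 Orthogonality screen of 21 primary inducers against 21 transcription factor/inducible promoter–mRFP biosensors in C. necator H16 in minimal medium, robotic 96-well format, 5 mM inducer, 30 °C. OD-normalised RFP fluorescence was read 6 h later and expressed as relative induction (%) = 100 × (FL compound − FL uninduced)/(FL primary inducer − FL uninduced); mean of n=4. Cognate pairs (100% by definition) omitted.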

[2] = tested on: AraC/P_araBAD L-arabinose biosensor (pEH176); assay: as above
Protocol: as §1

[3] = tested on: BadR/P_H16_RS27200 cyclohexanecarboxylate biosensor (pEH159); assay: as above
Protocol: as §1

[4] = tested on: BenM/P_H16_RS09790 benzoate biosensor (pEH148); assay: as above
Protocol: as §1

[5] = tested on: FdsR/P_H16_RS03165 formate biosensor (pEH134); assay: as above
Protocol: as §1

[6] = tested on: GabR/P_H16_RS23655 GABA biosensor (pEH256); assay: as above
Protocol: as §1

[7] = tested on: HpdA/P_H16_RS24175 L-tyrosine biosensor (pEH158); assay: as above
Protocol: as §1

[8] = tested on: NahR/P_H16_RS08125 salicylate biosensor (pEH042); assay: as above
Protocol: as §1

[9] = tested on: OapR/P_H16_RS01330 beta-alanine biosensor (pEH147); assay: as above
Protocol: as §1

[10] = tested on: PcaQ/P_H16_RS30145 3,4-dihydroxybenzoate biosensor (pEH161); assay: as above
Protocol: as §1

[11] = tested on: PhgR/P_H16_RS05530 phenylglyoxylate biosensor (pEH155); assay: as above
Protocol: as §1

[12] = tested on: SauR/P_H16_RS13695 sulfonatoacetate biosensor (pEH157); assay: as above
Protocol: as §1

[13] = tested on: TtdR/P_H16_RS10665 tartrate biosensor (pEH083); assay: as above
Protocol: as §1

[14] = tested on: heterologous L-rhamnose-inducible system; assay: as above
Protocol: as §1

[15] = tested on: heterologous acrylate-inducible system; assay: as above
Protocol: as §1

[16] = tested on: heterologous cumate-inducible system; assay: as above
Protocol: as §1

[17] = tested on: heterologous itaconate-inducible system; assay: as above
Protocol: as §1

[18] = tested on: HpdR/P_H16_RS18295 3-hydroxypropanoate biosensor (pEH010); assay: relative induction of RFP reporter vs primary effector (background-corrected); higher = stronger activation of the biosensor;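 further: RFP excited at 585 nm with emission read at 620 nm, culture medium blanks subtracted from fluorescence and absorbance prior to normalisation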
Protocol: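 C. necator H16 strains, each carrying one of 21 transcription factor/inducible promoter–mRFP biosensor plasmids, were grown in minimal medium in 96-well plates (robotic platform). Each was exposed to 46 structurally or metabolically related compounds at 5 mM at 30 °C. OD-normalised RFP fluorescence was read 6 h later and expressed as relative induction (%) = 100 × (FL compound − FL uninduced)/(FL primary inducer − FL uninduced); mean of n=4.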

[19] = tested on: XdhR/P_H16_RS05055 xanthine biosensor (pEH154); assay: relative induction of RFP reporter vs primary effector; higher = stronger activation
Protocol: as §1

| Compound | relative induction of RFP reporter [1] | relative induction of RFP reporter [2] | relative induction of RFP reporter [3] | relative induction of RFP reporter [4] | relative induction of RFP reporter [5] | relative induction of RFP reporter [6] | relative induction of RFP reporter [7] | relative induction of RFP reporter [8] | relative induction of RFP reporter [9] | relative induction of RFP reporter [10] | relative induction of RFP reporter [11] | relative induction of RFP reporter [12] | relative induction of RFP reporter [13] | relative induction of RFP reporter [14] | relative induction of RFP reporter [15] | relative induction of RFP reporter [16] | relative induction of RFP reporter [17] | relative induction of RFP reporter [18] | relative induction of RFP reporter [19] |
| --- | --- | --- | --- | --- | --- | --- | --- | --- | --- | --- | --- | --- | --- | --- | --- | --- | --- | --- | --- |
| O=c1[nH]c(=O)c2nc[nH]c2[nH]1 [xanthine] | -1.36% | 0.0252% | -0.537% | -0.0092% | -4.71% | -1.02% | -0.0594% | 0.0144% | 1.27% | -0.198% | -0.06% | 0.0306% | 0.737% | 0.0204% | -1.68% | -0.479% | 0.00052% | – | – |
| CCC(=O)O | – | – | – | – | – | – | – | – | – | – | – | – | – | – | – | – | – | 0.144% | – |
| OC1OC[C@H](O)[C@H](O)[C@H]1O (mixture of isomers) [L-arabinose] | -0.298% | – | -0.67% | -0.0174% | -1.73% | -0.944% | 0.0304% | -0.0109% | -0.0273% | -0.0772% | -0.169% | -0.00743% | -0.392% | 0.00935% | -0.681% | -0.337% | 0.00235% | – | -0.221% |
| N[C@@H](Cc1ccc(O)cc1)C(=O)O [L-tyrosine] | -2.55% | 0.00497% | 0.136% | -0.0654% | -2.95% | -2.3% | – | 0.00647% | -1.24% | 0.392% | -0.239% | 0.00275% | 1.67% | 0.00824% | -2.03% | -2.72% | 0.264% | – | -1.38% |
